This excerpt belongs to a sample that is enriched for hits.
Methyltransferases – Primary Screen for Target Class Profiling of Small Molecule Inhibitors of Methyltransferases; purified enzyme, MTase-Glo SAH luminescence; hits give low values; calls only at 40 µM; actives 3.9% (n = 25,000); call rule not given here
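Each enzyme was reacted with SAM and its substrate, with compounds tested once at 40 uM; SAH formed was read by MTase-Glo luminescence.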
The depositor's hits bear a star; i = inactive; + = active, no number; ! = repeats disagree. % is scaled to controls: 0 for no effect and ±100 for the full control effect.

SMILES	Methyltransferases
CCN1C(=O)c2cc(C(=O)NCc3ccccc3C)nn2CC1(C)C(=O)NC1CCCC1 (stereo unspecified)	i
Cc1ccc(NC(=O)c2ccc(CN3CCNCC3)cc2)cc1Nc1nccc(-c2cccnc2)n1	i
Clc1ccc(Cn2c(Cc3ccccc3)nc3ccccc32)cc1	+
C=C1C(=O)OC2CC(COC(=O)C(C)C)=C(C(C)CCCOC(C)=O)[C@@H](OC(C)=O)C12 (stereo partly specified)	i
N[C@@H](Cc1cc(I)c(Oc2cc(I)c(O)c(I)c2)c(I)c1)C(=O)O	+
CCCC1c2ccc(C)n2CCN1C(=O)Nc1cc(Cl)ccc1C(=O)OC (stereo unspecified)	i
O=C(NC[C@H]1O[C@@H](CO)[C@@H](O)[C@H]1N1CCOCC1)c1cccs1	i
COc1ccc(NC(=O)/C=C/c2ccc(Cl)cc2)cc1	+
Cc1cc2c(C(C)C)c(O)c(O)c(C=O)c2c(O)c1-c1c(C)cc2c(C(C)C)c(O)c(O)c(C=O)c2c1O	+
O=C(CCc1nnc2n(CCc3ccccc3)c(=O)c3ccccc3n12)NCCc1c[nH]c2ccccc12	i
O=C(NC1CCCC1)N1CCCC(C(=O)N2CCC(c3nc4ncccc4[nH]3)C2)C1 (stereo unspecified)	i
Cc1c(OCc2cccc(-c3ccc(C(=O)O)cc3)c2)cc2c(c1C)C(=O)C(C1CCCC1)C2 (stereo unspecified)	+
CCCN1C(=O)c2c(C(=O)NCCCc3ccccc3)ncn2CC1(C)C(=O)NCCC(C)C (stereo unspecified)	i
COc1cc2nc(N3CCC(N4CCCCC4)CC3)nc(NC3CCCCCC3)c2cc1OC	+
COc1ccc(CCN2C(=O)c3cc4ccccc4n3CC2(C)C(=O)NCc2ccccc2)cc1OC (stereo unspecified)	i
O=C(c1cc(F)ccc1F)N1CCCCC1c1nc(-c2cnccn2)n[nH]1 (stereo unspecified)	i
CNCCC(Oc1ccccc1C)c1ccccc1 (stereo unspecified)	i
CC1(C(=O)NC2CCCCCCC2)Cn2c(cc3occc32)C(=O)N1CCCc1ccccc1 (stereo unspecified)	i
NC(=O)c1ccc(NC(=O)Cn2nc3c(cc2=O)CCCCC3)cc1	i
O=C(O)Cc1ccc(O)c(O)c1	+
CC(=O)O[C@@H]1C[C@]2(C)[C@@]3(CCC4[C@@]5(C)CC[C@H](O[C@@H]6O[C@H](C(=O)O)[C@@H](O)[C@H](OC7OC(CO)C(O)C(O)[C@H]7O[C@@H]7O[C@@H](C)[C@H](O)[C@@H](O)[C@H]7O[C@@H]7OC[C@](O)(CO)[C@H]7O)[C@H]6OC6OC(CO)C(O)C(O)C6O)C(C)(C)C5CC[C@]42C)OC[C@@]12CCC(C)(C)CC23 (stereo partly specified)	i
COC(=O)c1ccc(=O)c2nc3/c(=C/O)c(O)cc(=O)c3[nH]c12	+
Cc1ccc(Cn2c(=O)c3ccc(C(=O)NC(C)C)cc3n3c(=O)n(Cc4ccc(F)cc4)nc23)cc1	i
O=C(Cn1nc2n(Cc3ccc(F)cc3)c(=O)c3ccccc3n2c1=O)NCc1ccccc1Cl	i
COCCn1cnnc1C(C)NC(=O)CCc1nc(-c2ccccc2OC)no1 (stereo unspecified)	i
SMILES	Methyltransferases
CC1(C(=O)NC2CCCCCC2)Cn2c(cc3sccc32)C(=O)N1c1cccc(F)c1 (stereo unspecified)	i
O=C(Nc1cc2cc[nH]c2cn1)c1ccccc1	+
Nc1ncn([C@@H]2O[C@H](CO)[C@@H](O)[C@H]2O)c(=O)n1	i
COc1ccc(-c2cn(C)c(=O)n3cc(CN4CCNC(=O)C4)nc23)cn1	i
CC(=O)N1c2ccccc2C2(O)CC3C(=O)NC(CC(C)C)C(=O)N3C12 (stereo unspecified)	i
O=C(C1CC1)N1CC[C@@H](Cc2n[nH]c(=O)n2-c2ccc(-c3ccc4occc4c3)cc2)C1	i
O=C(O[C@@H]1O[C@H](CO)[C@@H](O)[C@H](O)[C@H]1O)c1c(O)cc(O)cc1/C=C/c1ccccc1	+
N=C(N)c1ccccc1	i
CC(C)(C)c1ccc(S(=O)(=O)/C=C/C#N)cc1	+
COc1cccc(CN2C(=O)c3cc4ccccc4n3CC2(C)C(=O)NCC2CCCO2)c1 (stereo unspecified)	i
CN(C)c1ccc2ncc(Nc3cc(F)cc(N4CCOCC4)c3)n2n1	i
C[C@@H](Oc1cc(-n2cnc3ccc(OC4CCN(C)CC4)cc32)sc1C(N)=O)c1ccccc1C(F)(F)F	+
CC(C)c1ccc(N2C(=O)c3cc4sccc4n3CC2(C)C(=O)NC2CCCCC2)cc1 (stereo unspecified)	i
O=C(Cc1cccs1)NC1CC(c2cc(N3CCC(O)C3)ncn2)C1 (stereo unspecified)	i
COc1ccccc1-c1ccc(C(=O)N2CCC(C(=O)Nc3ccccc3Cl)CC2)cc1	i
CC(C)Cn1c(=O)c2ccccc2n2c(=O)n(Cc3ccc(Cl)cc3)nc12	i
CCN(CC)CCCCCCNc1cc(OC)cc2c(C)ccnc12	+
CC(C)Oc1ccc(CN2C(=O)c3nc4ccccc4n3CC2(C)C(=O)NC2CCCCC2)cc1 (stereo unspecified)	i
O=C(CCc1nnc2n(Cc3ccc(Cl)cc3)c(=O)c3ccccc3n12)NCCN1CCCC1	+
CCOCCCNC(=O)CCc1nnc2n(Cc3ccc(Cl)cc3)c(=O)c3ccccc3n12	i
O=C(CCn1ccc2cc(S(=O)(=O)N3CCCCC3)ccc21)NCc1ccccn1	i
COc1ccc(OCc2nc(C)c(CCO)c(=O)n2CC(=O)NC(C)CCc2ccccc2)cc1 (stereo unspecified)	i
COc1ccc(-c2cc3n(n2)CC(C)(C(=O)NC2CCCCC2)N(CCCOC(C)C)C3=O)cc1 (stereo unspecified)	i
COc1ccccc1CN1C(=O)c2cc3ccccc3n2CC1(C)C(=O)NCc1ccccc1 (stereo unspecified)	i

Screening results as filed in PubChem.
